Pf Dd2 growth – P. falciparum Dd2 growth inhibition; activity change, % at 10 µM; SYBR Green, 72 h; hits give low values; actives 2.3% (n = 94,000); in the data active = activity change below about -80%
Tcruzi prolif – blocks T. cruzi growth in NIH3T3 culture | T. cruzi beta-gal in NIH3T3, GalScreen luminescence, 90 h | inhibition, % at 8.34 µM | actives 5.9% (n = 77,000) | AID 624255;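 active = mean inhibition above about 93%, with at least 55% of replicates each passing it, limit read from the data, passing the limit was not always enough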
C diff HTS – C. difficile growth inhibition; Clostridium difficile clinical isolate growth, OD600, 24 h; hits give low values; growth activity, negative = inhibition, % at 16 µg/mL (by protocol); actives 0.25% (n = 86,000); AID 1259249;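 active = mean growth activity at or below -80% and every replicate also at or below -80%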
Large screens that a line does not name were inactive; ! = a repeat was not active. In the library only some 6.7% were active in any assay of this set; here they are far more common.

OC[C@@H]1[C@@H](c2ccc(-c3cccc(F)c3)cc2)[C@@H]2CN(CCC(F)(F)F)CCCCN12	none
C[C@@H]1CN([C@@H](C)CO)C(=O)c2cc(NS(=O)(=O)c3ccc(Cl)cc3)ccc2O[C@@H](C)CCCCO[C@H]1CN(C)C(=O)CCC(F)(F)F	none
CNC[C@@H]1Oc2cc(C#Cc3ccc(OC)cc3)ccc2S(=O)(=O)N([C@@H](C)CO)C[C@H]1C	Pf Dd2 growth -85.0
O=C(C[C@H]1CC[C@H]2[C@@H](COC[C@@H](O)CN2Cc2ccc(Cl)cc2)O1)NCc1cccc(F)c1	none (no result: Tcruzi prolif)
O=C(NC1CCCCC1)N[C@H]1CC[C@@H](CCNS(=O)(=O)c2ccc(F)cc2)O[C@@H]1CO	none
Fc1ccc(-c2ccc(C3[C@@H]4CN(Cc5ccccc5)C[C@H]3N4)cc2)cc1 (stereo partly drawn)	Pf Dd2 growth -81.8!, C diff HTS -94.1! (no result: Tcruzi prolif)
C[C@@H]1CN([C@H](C)CO)C(=O)c2cc(NC(=O)CCN3CCOCC3)ccc2O[C@@H]1CN(C)Cc1ccncc1	none
Cc1cccc(S(=O)(=O)N(C)C[C@@H]2OCc3ccccc3-c3c(n(C)c4ccccc34)C(=O)N([C@@H](C)CO)C[C@H]2C)c1	Pf Dd2 growth -82 (no result: C diff HTS)
COC(=O)C[C@H]1CC[C@H]2[C@@H](COc3ccc(NC(=O)c4cc(F)cc(F)c4)cc3C(=O)N2C)O1	none
CN1CCN(C(=O)C[C@@H]2CC[C@H]3[C@@H](COC[C@@H](O)CN3CC3CCCC3)O2)CC1	none (no result: Tcruzi prolif)
COCC(=O)N(C)C[C@@H]1Oc2ncc(-c3ccc(F)cc3)cc2C(=O)N([C@H](C)CO)C[C@H]1C	none
C[C@H]1CN([C@@H](C)CO)C(=O)c2cc(C#CC(C)(C)O)cnc2O[C@H]1CN(C)C(=O)C1CCC1	none
Cc1ccc(S(=O)(=O)Nc2ccc3c(c2)CC(=O)N([C@@H](C)CO)C[C@H](C)[C@@H](CN(C)Cc2ccc(C(=O)Nc4ccccc4N)cc2)O3)cc1	Pf Dd2 growth -85 (no result: Tcruzi prolif)
COc1ccc(S(=O)(=O)Nc2ccc3c(c2)CC(=O)N([C@H](C)CO)C[C@H](C)[C@@H](CN(C)CC2CCCCC2)O3)cc1	none
COc1ccc(-c2cnc3c(c2)C(=O)N([C@@H](C)CO)C[C@H](C)[C@H](CN(C)C(=O)C2CC2)O3)cc1	none
Cc1ccccc1S(=O)(=O)N[C@@H]1CC[C@@H](CCn2cc(-c3ccccc3)nn2)O[C@H]1CO	none
O=C(C[C@H]1CC[C@H]2[C@@H](COC[C@@H](O)CN2C(=O)Nc2ccc(C(F)(F)F)cc2)O1)NCC1CCCCC1	C diff HTS -101! (no result: Tcruzi prolif)
C[C@H](CO)N1C[C@H](C)[C@@H](CN(C)Cc2cccnc2)Oc2cc(-c3ccccc3F)ccc2S1(=O)=O	none
COc1cccc(C#Cc2cnc3c(c2)C(=O)N([C@@H](C)CO)C[C@H](C)[C@H](CN(C)C(C)=O)O3)c1	none
C[C@@H]1CN([C@@H](C)CO)C(=O)c2cccc(NC(=O)Nc3ccc(C(F)(F)F)cc3)c2O[C@@H]1CN(C)Cc1ccc(C(=O)Nc2ccccc2N)cc1	Pf Dd2 growth -91.4 (no result: Tcruzi prolif)
C[C@H]1CN([C@@H](C)CO)S(=O)(=O)c2ccc(C#Cc3ccccn3)cc2O[C@H]1CN(C)C	none (no result: Tcruzi prolif)
CC(C)NC(=O)N(C)C[C@H]1Oc2cc(C#Cc3ccccn3)ccc2S(=O)(=O)N([C@@H](C)CO)C[C@H]1C	none
C[C@@H]1CCCCO[C@@H](CN(C)S(=O)(=O)c2ccccc2)[C@@H](C)CN([C@@H](C)CO)C(=O)c2cc(NC(=O)C3CCCCC3)ccc2O1	none
Cc1ccc(S(=O)(=O)N[C@H]2CC[C@@H](CCNC(=O)Cc3ccccn3)O[C@H]2CO)cc1	none
CCC(=O)N1CCC2(CC1)CN(S(=O)(=O)c1ccccc1)[C@H](CO)c1[nH]c3cc(OC)ccc3c12	Pf Dd2 growth -85.7 (no result: Tcruzi prolif)
C[C@@H]1CN([C@@H](C)CO)S(=O)(=O)c2ccc(C3=CCCCC3)cc2O[C@@H]1CN(C)C(=O)c1ccncc1	none
C[C@H](CO)N1C[C@H](C)[C@@H](CN(C)Cc2ccc(C(=O)Nc3ccccc3N)cc2)Oc2ccc(NS(=O)(=O)c3ccccc3)cc2C1=O	none
C[C@@H]1CCCCO[C@H](CN(C)S(=O)(=O)c2ccc(Cl)cc2)[C@H](C)CN([C@@H](C)CO)C(=O)c2cc(NS(=O)(=O)c3ccc(F)cc3)ccc2O1	none
CCCN(C)C[C@H]1OCCCC[C@H](C)Oc2ccc(NS(=O)(=O)c3c(C)noc3C)cc2C(=O)N([C@@H](C)CO)C[C@@H]1C	Pf Dd2 growth -88.9
N#C[C@@H]1[C@@H](c2ccc(C#Cc3ccc(F)cc3)cc2)[C@H](CO)N1C(=O)C1CCCC1	Pf Dd2 growth -86.0
CN1CCN(C(=O)C[C@H]2C[C@H]3c4cc(NC(=O)Nc5ccccc5)ccc4O[C@H]3[C@H](CO)O2)CC1	none
